ChEMBL document CHEMBL3988442, “University of Dundee, Small-Polar-MMV Screening Library” (2021)
Screen size: about 48,000 compounds; about 13,000 (27%) showed an effect of 50% or more. The list shows a part of the results.

system: Wolbachia pipientis; test: Anti-Wolbachia Cell-Based Screen; format: functional; parameters: scale not given: in the data most compounds retested in dose-response had high values; settings: 5 µM

Row | SMILES | Percent Effect [%]
1 | COc1cc(N2CCC3(CC2)CC(N2CCOCC2)C3)ncn1.O=C(O)C(F)(F)F | -37.73
2 | Cc1oc(-c2ccsc2)nc1CC(=O)NCCS(C)(=O)=O | -2.536
3 | Cc1ccc(C(CNCc2ccc(C#N)cc2)N2CCOCC2)s1 (configuration not stated) | 1.867
4 | CN(Cc1cnn(C)c1)C(=O)C1COCC(=O)N1Cc1ccccc1 (configuration not stated) | 16.93
5 | Cc1ccc(CC(=O)N2CCOC(c3ncc(CN(C)C)[nH]3)C2)s1 (configuration not stated) | 104.7
6 | O=C(Cc1ccc2c(c1)OCCO2)N1CCCC(n2cncn2)C1 (configuration not stated) | 8.803
7 | Cc1nc2ccccc2nc1CN(C)CC1CCCN1c1cccnn1 (configuration not stated) | 5.031
8 | COc1c(C2CCCN2C(=O)c2cscn2)c(C)nn1C (configuration not stated) | 88.43
9 | CC(=O)NC1CCN(c2nc(N(C)C)nc3c2CCN(C(C)=O)C3)CC1 | 3.638
10 | CC(C)CCN1CC2(CCCN(C(=O)NCc3cccs3)C2)CCC1=O (configuration not stated) | 1.307
11 | O=C(c1nn(-c2ccccc2F)cc1O)N1CCCC1 | -1.057
12 | Cc1nc(CC(=O)N2CCC3(CC2)CC(=O)N(CC2CCCO2)C3)cs1 (configuration not stated) | 8.939
13 | CN(C)S(=O)(=O)NC(=O)CC(c1ccccc1)C(F)(F)F (configuration not stated) | -3.128
14 | CN(Cc1cc2n(n1)CCNC2)Cc1cc(-c2ccccn2)no1 | -13.42
15 | CC(C)(C)C(=O)N1C[C@H](c2ccsc2)[C@H]2CN(Cc3cccs3)CC[C@H]21.Cl | 6.375
16 | CCc1ccc2nc(NCC(O)CO)cc(C)c2c1 (configuration not stated) | -9.237
17 | Cn1cc(C2CC3(CCN(C(=O)c4cccs4)CC3)NC2=O)cn1 (configuration not stated) | 3.208
18 | N#Cc1ncn(CCS(=O)(=O)c2ccccc2)n1 | 11.97
19 | CC(=O)NCCNC(=O)NCC1Cc2ccccc2O1 (configuration not stated) | 101.6
20 | COc1cccc(-c2n[nH]cc2CNCC2CCS(=O)(=O)C2)c1 (configuration not stated) | 9.215
21 | COc1ccc(Cl)cc1NCCC(=O)NCCNc1cnccn1 | 93.92
22 | Cc1noc(C)c1C(=O)N(Cc1ccsc1)CC1CCCO1 (configuration not stated) | -86.84
23 | CCNc1ncc(C(=O)N[C@H](C(N)=O)c2ccccc2)cn1 | 7.272
24 | CN(CCc1ccccn1)S(=O)(=O)N1CCCC1c1ccco1 (configuration not stated) | 10.93
25 | COCC(=O)N1CC2(CCN(c3ccccc3)C2)C1 | 10.91
26 | Cc1cc(C)n(CC(C)NC2CCN(Cc3cccnc3)CC2)n1 (configuration not stated) | -17.52

Row | SMILES | Percent Effect [%]
27 | COCC(=O)N(C)Cc1nc(N2CCCC2)ncc1-c1ccncc1.Cl | 87.58
28 | CC(C)(C)n1ncc2c1NC(=O)CC2c1ccsc1 (configuration not stated) | 12.08
29 | COCCc1noc(CN2CCCc3cccc(OC)c32)n1 | 0.4274
30 | CN1CCN(c2ccc(NCc3ccc(OC(F)(F)F)cc3)cn2)CC1 | -13.31
31 | Cn1ccc(C(=O)NC2CCN(c3ncccn3)CC2)cc1=O | 3.49
32 | COc1ccc(C(C(=O)O)N2CCCN(C3CCCCC3)CC2)cn1 (configuration not stated) | 6.723
33 | O=C(Nc1ccc(F)c(Cl)c1)N1CCCN([C@H]2COC[C@@H]2O)CC1 | 0.3317
34 | Cc1ccc(CN2CC[C@@H]3[C@@H](CO[C@H]3CN3CCN(C)CC3)C2)s1.O=C(O)C(F)(F)F.O=C(O)C(F)(F)F.O=C(O)C(F)(F)F | 97.55
35 | Cc1nn(C)cc1NC(=O)CC1CCN(CCc2ccccc2)CC1 | 168.6
36 | CC(C)NC(=O)[C@H]1C[C@@H]2[C@@H](C1)OCCN2Cc1nccs1.O=C(O)C(F)(F)F | 0.8743
37 | Cc1nnc(C(C)NCC2(c3ccc(Cl)cc3)CCCC2)o1 (configuration not stated) | 5.084
38 | Cc1n[nH]c(CN2CCN(CC3CC3)[C@@H]3CS(=O)(=O)C[C@@H]32)n1 | 6.272
39 | CCCc1nc(CN2CCN(Cc3noc(CCC)n3)CC2)no1 | 0.9498
40 | CC(=O)N1C[C@@H](F)[C@@H](OCc2nc3ccc(C#N)cc3[nH]2)C1 | -0.3332
41 | O=C(Nc1ccc2c(c1)OCO2)N1CCN(CCn2ccnc2)CC1 | -13.91
42 | CC(C)COCC1CN(Cc2ccco2)Cc2ncn(C)c21 (configuration not stated) | 120.7
43 | O=C(O)C(F)(F)F.O=C(O)C(F)(F)F.c1ccc(CNCC2Cn3nnc(-c4ccncc4)c3CO2)nc1 (configuration not stated) | 9.944
44 | Cc1nnc(CN(C)Cc2ccc(C(=O)Nc3sccc3C#N)cc2)o1 | 8.936
45 | Cc1nc(Nc2nccs2)cc(C2CCCN2C2CCOCC2)n1 (configuration not stated) | -3.7
46 | CCCN(C)c1ncc2c(n1)N(C)CCN(CC1CC1)C2=O | 98.31
47 | Cc1ccc(C2CSCCN2C(=O)c2ccc(C(N)=O)cc2)o1 (configuration not stated) | -7.519
48 | CN1CCCN(C(=O)c2cnsn2)c2cc(Cl)ccc21 | 103.8
49 | NC(=O)c1ccc(C(=O)N(Cc2ccc(O)cc2)CC2CC2)cc1 | -2.707
50 | COc1cccc(OCC(=O)NS(=O)(=O)c2ccc(C)s2)c1 | 7.75
51 | Cc1noc(C)c1CCC(=O)N1CCCN(Cc2cscn2)CC1 | -9.58
52 | COc1ccc(C)cc1C1(CNc2cncc(Cl)n2)CCOCC1 | -4.03
